Myeloid diff MLP: induction of myeloid progenitor differentiation, primary screen, cell-based, flow cytometry, MLPCN library; AID 624256, 2012; calls only at 10 µM; ER-HoxA9 myeloid progenitors, lysozyme-GFP differentiation; 1% of 360,000 active;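 active = normalized GFP-positive differentiation at or above the plate's own cutoff, the solvent-only control mean plus 3 SD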;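 also: cells exposed to compound for four days before flow analysis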
NOD2 RIPK2 PPI: NOD2-RIPK2 binding disruptors in cells, primary screen, fluorescence, CHO cells, BLA complementation; AID 624267, 2012; CCF4 ratio; 0.38% of 360,000 active; inhibition, % at 4.98 µM; in the data active = inhibition above about 21%;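 also: 0% = vehicle only and 100% = reference blocker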
TLR9-MyD88 inh: inhibitors of TLR9-MyD88 association in cells, primary screen, cell-based, CHO, BLA complementation, fluorescence; 0.21% of 340,000 active; inhibition, % at 4.98 µM; CCF4 FRET ratio;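 active = inhibition above the mean over all tested compounds plus 3 SD, cut at about 21% in these data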;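 also: 0% = DMSO only wells and 100% = clavulanate BLA inhibitor control wells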
TLR4-MyD88 BLA: inhibitors of TLR4-MyD88 association in cells, primary screen, cell-based, HeLa CL3-4, BLA complementation, FRET ratio | HeLa CL3-4 TLR4/MyD88 BLA complementation | inhibition, % at 8.4 µM | 0.18% of 200,000 active; in the data active = inhibition above about 25%;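 also: 0% = vehicle and 100% = reference inhibitor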
Target sequence (O00206 whole entry, looked up): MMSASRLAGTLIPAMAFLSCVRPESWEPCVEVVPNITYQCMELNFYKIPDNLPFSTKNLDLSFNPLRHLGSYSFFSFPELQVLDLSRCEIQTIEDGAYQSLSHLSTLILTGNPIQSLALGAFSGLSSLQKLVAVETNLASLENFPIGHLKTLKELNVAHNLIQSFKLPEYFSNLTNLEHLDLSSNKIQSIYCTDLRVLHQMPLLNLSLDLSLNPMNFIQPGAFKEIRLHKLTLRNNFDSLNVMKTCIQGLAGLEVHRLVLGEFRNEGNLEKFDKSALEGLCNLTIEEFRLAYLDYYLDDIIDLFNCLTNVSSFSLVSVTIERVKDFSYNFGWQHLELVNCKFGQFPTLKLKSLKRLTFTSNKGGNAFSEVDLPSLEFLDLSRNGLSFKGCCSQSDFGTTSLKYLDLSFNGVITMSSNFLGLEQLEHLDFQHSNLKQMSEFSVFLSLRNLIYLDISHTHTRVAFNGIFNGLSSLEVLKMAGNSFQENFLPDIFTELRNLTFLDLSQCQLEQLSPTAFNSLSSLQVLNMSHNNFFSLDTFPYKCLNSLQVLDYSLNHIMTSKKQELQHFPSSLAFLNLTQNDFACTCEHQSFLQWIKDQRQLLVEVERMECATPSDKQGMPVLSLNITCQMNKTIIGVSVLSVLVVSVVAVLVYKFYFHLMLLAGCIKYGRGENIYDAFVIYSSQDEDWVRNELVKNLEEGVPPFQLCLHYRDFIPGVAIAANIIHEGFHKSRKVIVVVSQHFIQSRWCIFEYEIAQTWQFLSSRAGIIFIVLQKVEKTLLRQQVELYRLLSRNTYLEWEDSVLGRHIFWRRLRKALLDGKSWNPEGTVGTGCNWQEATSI
Target sequence (Q99836 whole entry, looked up): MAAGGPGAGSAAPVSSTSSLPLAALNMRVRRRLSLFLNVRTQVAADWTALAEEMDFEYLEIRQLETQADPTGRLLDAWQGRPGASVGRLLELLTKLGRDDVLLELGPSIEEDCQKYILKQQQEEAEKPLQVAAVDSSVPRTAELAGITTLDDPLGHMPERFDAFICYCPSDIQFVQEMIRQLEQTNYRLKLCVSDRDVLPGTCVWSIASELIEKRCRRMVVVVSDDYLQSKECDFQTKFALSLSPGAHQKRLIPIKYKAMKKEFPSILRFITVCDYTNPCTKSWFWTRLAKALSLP
Myeloid diff CP1: inducers of myeloid progenitor differentiation, confirmation, cell-based, GFP/Mac1 flow cytometry, cherry pick 01; 2% of 2,300 active; calls only; ER-HoxA9 myeloid progenitors, GFP/Mac1 double-positive flow; shares compounds with Myeloid diff MLP;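 active = share of green or green-and-red cells above 9 and 9% in run 1 or 4 and 3% in run 2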
GFP autofluor: flagged as fluorescent in myeloid differentiation counter-screen. shares compounds with Myeloid diff MLP. ER-HoxA9 myeloid progenitors, no estrogen, GFP autofluorescence flow cytometry; vehicle wells 0%, positive control 100%. fluorescence response, % (concentration not given with the values). 7.4% of 2,300 active;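 active = over 5% cells positive for green fluorescent reporter, or over 2% positive for both it and APC stain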;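 also: range taken on the double positive population between DMSO and positive control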
Numbers without * were called inactive. A selection: hits, their analogues and other compounds. The true share with any hit is near 1.5%.

For COc1ccc(CCNc2c(C)c(C)nc3ncnn23)cc1 the results were Myeloid diff MLP inactive, NOD2 RIPK2 PPI -2, TLR9-MyD88 inh -5, TLR4-MyD88 BLA 0, Myeloid diff CP1 inactive and GFP autofluor 0.
Screening FC(F)(F)c1ccc(N2CCN(c3cc(-c4ccccc4)nc4ncnn34)CC2)nc1 returned Myeloid diff MLP inactive, NOD2 RIPK2 PPI -7, TLR9-MyD88 inh 0, TLR4-MyD88 BLA -2, Myeloid diff CP1 inactive and GFP autofluor 1.
`CCCCC(=O)N(C)c1c(CC)nc2c(OCc3cccc(Cl)c3)cccn12` gave Myeloid diff MLP inactive and NOD2 RIPK2 PPI 4.
For CCOC(=O)c1ccc(-c2ccc(/C=N/NC(=O)c3cncc(Br)c3)o2)cc1 the results were Myeloid diff MLP inactive and NOD2 RIPK2 PPI -12.
For Nc1ccc(NC(=O)c2ccccc2)c2c1C(=O)c1ccccc1C2=O the results were Myeloid diff MLP inactive, NOD2 RIPK2 PPI 7, TLR9-MyD88 inh -3, TLR4-MyD88 BLA 11, Myeloid diff CP1 inactive and GFP autofluor 0.
COCCn1nnnc1CN1CCN2CCCC2C1 (stereo not given) was read as Myeloid diff MLP active, NOD2 RIPK2 PPI 7, TLR9-MyD88 inh 2, TLR4-MyD88 BLA -17, Myeloid diff CP1 inactive and GFP autofluor 0.
Screening CC(=O)NC(c1ccccc1)c1nc(-c2cc3ccccc3o2)cs1 (stereo not given) returned Myeloid diff MLP inactive and NOD2 RIPK2 PPI -3.
CC(C)CC(=O)Nc1ccc(C(=O)NNC(=O)C(c2ccccc2)c2ccccc2)cc1 was read as Myeloid diff MLP inactive, NOD2 RIPK2 PPI -27, TLR9-MyD88 inh -9, TLR4-MyD88 BLA 8, Myeloid diff CP1 inactive and GFP autofluor 0.
CCOC(=O)C1CCN(C(=O)COc2ccc(Cl)cc2Cl)CC1 was read as Myeloid diff MLP inactive, NOD2 RIPK2 PPI 0, TLR9-MyD88 inh 9, TLR4-MyD88 BLA 12, Myeloid diff CP1 inactive and GFP autofluor 0.
CCCCc1ccc(S(=O)(=O)NNC(=S)NCc2ccco2)cc1 was read as Myeloid diff MLP inactive, NOD2 RIPK2 PPI 2, TLR9-MyD88 inh 6 and TLR4-MyD88 BLA 2.
Screening COc1ccc(N2CCN(C(=O)CSc3nnc(CNc4ccccc4)o3)CC2)cc1 returned Myeloid diff MLP inactive, NOD2 RIPK2 PPI 2, TLR9-MyD88 inh -6, TLR4-MyD88 BLA -10, Myeloid diff CP1 inactive and GFP autofluor 1.
COc1ccc(/C=C/C(=O)NC2CCCCCCC2)cc1S(=O)(=O)N1CCOCC1 was read as Myeloid diff MLP inactive, NOD2 RIPK2 PPI -3, TLR9-MyD88 inh -6, TLR4-MyD88 BLA -13, Myeloid diff CP1 inactive and GFP autofluor 0.
Screening COc1cc2oc(=O)cc(-c3ccc(-c4ccc(C#N)cc4)cc3)c2c(OC)c1OC returned Myeloid diff MLP inactive, NOD2 RIPK2 PPI -2, TLR9-MyD88 inh 1, Myeloid diff CP1 inactive and GFP autofluor 0.
`Cc1ccc(OCc2ccc(C(=O)NN)o2)cc1C` gave Myeloid diff MLP inactive, NOD2 RIPK2 PPI -11 and TLR9-MyD88 inh -2.
Cn1c(-c2ccccc2)c[n+]2c1-c1ccccc1C2 was read as Myeloid diff MLP inactive, NOD2 RIPK2 PPI 4, TLR9-MyD88 inh 10, TLR4-MyD88 BLA -1, Myeloid diff CP1 active and GFP autofluor 0.
CC(Sc1nn(-c2ccccc2)c(=S)s1)C(=O)NCC1CCCO1 (stereo not given) was read as Myeloid diff MLP inactive, NOD2 RIPK2 PPI -3, TLR9-MyD88 inh -7, Myeloid diff CP1 inactive and GFP autofluor 0.
Screening CCC1(C)Cc2c(C#N)c(N)n(-c3ccccc3)c(=O)c2CO1 (stereo not given) returned Myeloid diff MLP inactive, NOD2 RIPK2 PPI 5, TLR9-MyD88 inh -16 and TLR4-MyD88 BLA 1.
`COc1ccc(COc2ccsc2C(=O)Nc2ccc(Cl)cc2)cc1` gave Myeloid diff MLP inactive, NOD2 RIPK2 PPI 0, TLR9-MyD88 inh 6, TLR4-MyD88 BLA 2, Myeloid diff CP1 inactive and GFP autofluor 0.
Cc1cc(Cl)c(C)c(S(=O)(=O)N2CCN(C(=O)C3CCCO3)CC2)c1Cl (stereo not given) was read as Myeloid diff MLP active, NOD2 RIPK2 PPI -4, TLR9-MyD88 inh -3, Myeloid diff CP1 inactive and GFP autofluor 0.
Screening CC1CN(c2sc(S(C)(=O)=O)nc2S(=O)(=O)c2ccc(Cl)cc2)CC(C)O1 (stereo not given) returned Myeloid diff MLP inactive, NOD2 RIPK2 PPI 3, TLR9-MyD88 inh 2, Myeloid diff CP1 inactive and GFP autofluor 0.
`COC(=O)c1cn(NC(=O)c2ccc([N+](=O)[O-])cc2Cl)c(=O)c2ccccc12` gave Myeloid diff MLP active, NOD2 RIPK2 PPI 0, TLR9-MyD88 inh -13, TLR4-MyD88 BLA -5, Myeloid diff CP1 inactive and GFP autofluor 1.
COc1ccc(C2=NN(C(N)=S)C(c3ccco3)C2)cc1 (stereo not given) was read as Myeloid diff MLP active, NOD2 RIPK2 PPI -6, TLR9-MyD88 inh -17, TLR4-MyD88 BLA 11, Myeloid diff CP1 inactive and GFP autofluor 0.
For CCCN(CC(=O)Nc1ccccc1C)C(=O)/C=C/c1ccc(OC)c(OC)c1 the results were Myeloid diff MLP inactive, NOD2 RIPK2 PPI -4 and TLR9-MyD88 inh 1.
`CC(CNC(=O)C1CCCCC1)NC(=O)C1CCCCC1` (stereo not given) gave Myeloid diff MLP active, NOD2 RIPK2 PPI -8, TLR9-MyD88 inh 11, TLR4-MyD88 BLA 0, Myeloid diff CP1 inactive and GFP autofluor 0.
`CC(=O)c1sc2nsc(SCCN3CCCCC3)c2c1N` gave Myeloid diff MLP inactive and NOD2 RIPK2 PPI -9.
`C=CCn1c(N)cc(=O)nc1SCC(=O)NC(C)c1ccccc1` (stereo not given) gave Myeloid diff MLP inactive, NOD2 RIPK2 PPI 7, TLR9-MyD88 inh -16, TLR4-MyD88 BLA 2, Myeloid diff CP1 inactive and GFP autofluor 0.
`C=CCn1c(C)cc(-c2csc(NCC)n2)c1C` gave Myeloid diff MLP active, NOD2 RIPK2 PPI 1, TLR9-MyD88 inh 0, TLR4-MyD88 BLA 11, Myeloid diff CP1 inactive and GFP autofluor 0.
Screening NC(=O)C[n+]1cccc2ccccc21 returned Myeloid diff MLP inactive, NOD2 RIPK2 PPI -4, TLR9-MyD88 inh -9 and TLR4-MyD88 BLA -1.
Screening NC(Cc1ccccc1)c1csc(Nc2nccc(C(F)(F)F)n2)n1 (stereo not given) returned Myeloid diff MLP inactive and NOD2 RIPK2 PPI 8.
COc1cccc(/C=N/NC(=O)c2cc(-c3cccn3C)n[nH]2)c1O was read as Myeloid diff MLP inactive, NOD2 RIPK2 PPI 6, TLR9-MyD88 inh 4, TLR4-MyD88 BLA 3, Myeloid diff CP1 inactive and GFP autofluor 0.
